Compounds without any hit were thinned out: in the full panel of roughly 83,000, 20% have a hit.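 Plates (96-well) were seeded with cells, treated with compound at one concentration, and incubated for 48 hours before percent growth was determined.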 A number with no mark means an inactive call. Calls of active or inactive are those of the source. The calls were made as follows: active = growth percent below 10; inactive = the rest.

Common to all, as to test: NCI-60 one-dose screen, 48 h (100 = growth as untreated, 0 = no growth, -100 = all killed)
Common to all, as to conditions: 10 µM

Assay [1] relates to NCI-H23 lung.
Assay [2] concerns HOP-62 NSCLC.
Assay [3] has as its system NCI-H460 lung.
In assay [4] the test system is HOP-92 NSCLC.
Assay [5] has as its system NCI-H522 lung.
Assay [6] concerns A549/ATCC NSCLC.
The test system of assay [7] is 786-0 renal.
In assay [8] the test system is COLO 205 colon.
Assay [9] has as its system NCI-H322M lung.

On to `COc1ccc(-c2nnc(SCC(=O)Nc3ccc(C(=O)/C=C/c4ccccc4)cc3)n2-c2ccccc2)cc1OC`, for which the growth in [1] was 80.8%; in assay [2], 102%; in assay [3] it was 37.1%; in assay [4], 78.4%; in assay [5], 53.8%; in assay [6] it was 51.9%. Moreover, the growth is 67.1% in [7] and 56.1% in assay [8].

Regarding `COc1cc2c3c(n([C@@H]4CCOC4)c(=O)c2cc1OC)-c1cc2c(cc1C3=O)OCO2`, the growth in assay [1] was 22.8%; in [3], 4.11% (active); in assay [6], 30.4%; in assay [7] it was 7.24% (active); in assay [8], 38.8%.

For `COc1cc(-c2nn(-c3cccc(NC(=O)NCCNS(=O)(=O)c4ccc(Cl)cc4)c3)cc2-c2ccncc2)ccc1Cl`, the growth was 12.4% in [1]; 32.9% in assay [2]; 1.86% (active) in assay [3]; -3.88% (active) in assay [4]; 7.66% (active) in assay [5]; 13.3% in [6]. The growth in assay [7] was 6.74% (active); in [8] it was -64.2% (active).

For the molecule `N#Cc1ccc(C(=O)CSc2nccc(Nc3ccc(C(=O)O)cc3)n2)cc1`, the growth in assay [1] was 100%; in assay [2] it was 108%; in assay [3], 104%; in assay [4], 104%; in [5], 94.4%; in assay [6], 102%. The results for the growth in [7] and in assay [8] were 104% and 110%, respectively.

With `CC1OC2CC(=O)OC2C2=C1C(=O)c1c(O)c3c(c(O)c1C2=O)C1CC(O)C3(O)C(C)O1` (centres undefined), the growth in assay [1] was -34.2% (active); in [2] it was -49.5% (active); in [3], 2.35% (active); in assay [4], -13% (active); in assay [6], 2.66% (active); in [7] it was -12.3% (active). Further, in assay [8], the growth was -73.5% (active).

Regarding `COc1ccccc1/C=N\N/C(N)=N\N=C\c1ccccc1OC`, the growth was 26.8% in assay [1]; -24.8% (active) in [2]; 2.85% (active) in [3]; 48.9% in assay [4]; 7.99% (active) in assay [7]; -10.9% (active) in assay [8].

`CCCCCCCCCCCCCCCCCC[n+]1ccc2c(C)c3c(c(C)c2c1)c1cc(O)ccc1n3CC`: the growth was 4.06% (active) in [1]; 6.93% (active) in [3]; 29.2% in assay [5]; 13.9% in assay [6]; 5.53% (active) in [7]; -46.6% (active) in assay [8].

Take `CCOC(=O)c1cc(C(=O)c2cc(OC)c(OC)c(OC)c2)n2ccc(-c3cc[n+](CC(=O)c4cc(OC)c(OC)c(OC)c4)cc3)cc12`: the growth in assay [1] is 63.6%; in assay [2] it was 94.8%; in assay [3], -10.3% (active); in assay [4], 46.2%; in [5], -21.5% (active); in [6] it was 31.3%. In addition, the growth was -82.3% (active) in assay [7] and 43.7% in [8].

As to `COc1cc(C2CC(c3cc(Cl)c(C)cc3O)=NN2c2ccc(S(N)(=O)=O)cc2)cc(OC)c1OC` (centres undefined), the growth in [1] was 3.07% (active); in assay [9], 41.3%; in assay [3], -67.7% (active); in assay [5], 8.94% (active); in [6] it was 24.2%; in [8], -100% (active).

For `O=[N+]([O-])c1cc(Cl)cc(Cl)c1O`, the growth was 97.7% in assay [1]; 91.5% in [2]; 105% in assay [3]; 105% in assay [4]; 97.4% in [6]; 99.9% in [7]. Further, the growth in assay [8] was 108%.

For the molecule `CNC(=O)c1cc(Oc2ccc3c(c2)sc2nc(-c4ccc(NC(=O)Nc5ccc(Cl)c(C(F)(F)F)c5)cc4)cn23)ccn1`, the growth in assay [1] was 84.7%; in assay [2] it was 79.1%; in [3], 92.5%; in assay [4], 88.6%; in assay [5], 59%; in assay [6], 79.8%. For the same molecule, the growth was 72.6% in assay [7] and 89.6% in assay [8].

Turning to `CC(C)N(CCOc1cccc(-c2nc3sccn3c2-c2ccnc(S(C)(=O)=O)n2)c1)C(C)C`, the growth was 96.1% in [1]; 103% in assay [2]; 94.7% in assay [3]; 43.5% in assay [4]; 82% in assay [5]; 104% in [6]. In addition, the results for the growth in assay [7] and in assay [8] were 97.3% and 97.6%, respectively.

For the molecule `CCNc1nc(C(F)(F)F)nc2c1sc(=S)n2-c1ccccc1`, the growth was 93.4% in assay [1]; 100% in assay [3]; 70.4% in [5]; 74.4% in assay [6]; 101% in assay [7]; 106% in [8].

In the case of `COc1ccc(-c2n[nH]nc2-c2cc(OC)c3c(c2OC)OCO3)cc1`, the growth was 45.6% in [1]; 36.1% in assay [2]; 11.4% in assay [3]; 8.78% (active) in assay [4]; 33.3% in assay [6]; 65.6% in assay [7]. Besides, the growth in [8] was 12.9%.

For the molecule `CCn1c(SCc2ccc(C)cc2)nnc1-c1nn(-c2ccc(Cl)cc2Cl)c(-c2ccc(Cl)cc2)c1C`, the growth is 3.53% (active) in assay [1]; 9.33% (active) in assay [2]; 8.69% (active) in [3]; -17.2% (active) in [4]; -17.4% (active) in [5]; 9.87% (active) in assay [6]. The results for the growth in [7] and in assay [8] were 12.2% and -34.3% (active), respectively.

In the case of `CCOC(=O)Cn1c(=O)c2sc3ncccc3c2n2nnc(-c3ccccc3)c12`, the growth was 100% in assay [1]; 95.4% in assay [2]; 125% in assay [3]; 71% in [4]; 92.2% in assay [5]; 107% in assay [6]. The growth in assay [7] was 99.9%; in assay [8], 104%.

For the molecule `Cc1cc(=O)n2nnc3cc(Cl)c(Cl)cc3n12`, the growth is 95.6% in assay [1]; 111% in [2]; 113% in assay [3]; 101% in [4]; 53.9% in assay [5]; 104% in assay [6]. The growth in assay [7] was 108%; in assay [8], -63.7% (active).

For the molecule `C=CCNCCN1C(=O)c2ccc3c4c(ccc(c24)C1=O)C(=O)N(CCNCC=C)C3=O`, the growth in assay [1] was -36.4% (active); in assay [2] it was -28.7% (active); in assay [3], -39.3% (active); in assay [4] it was -34.5% (active); in assay [5] it was -79.7% (active); in assay [6] it was -71.4% (active). Further, the growth in assay [7] is -2.95% (active); in [8], -90.5% (active).

`Cc1cc(Br)nnc1Br`: the growth in [1] is 106%; in [2], 91.8%; in assay [3], 117%; in [4], 128%; in assay [5] it was 110%; in [6], 109%. The results for the growth in [7] and in [8] were 104% and 100%, respectively.

As to `Cc1cc(CC(C)CC(C)(C)C)n(O)c(=O)c1` (centres undefined) (tested in a mixture with another compound), the growth in [1] was 14.6%; in [3] it was 3.41% (active); in assay [4] it was 73.6%; in assay [6] it was 20.2%; in [7], 29%; in assay [8], 95.5%.
